Reference: PubChem BioAssay (NCATS)
Inconclusive results are not listed. The source made the active and inactive calls. Unless noted, calls come from the whole dose curve; as a rule, active = well fitted inhibition curve with a large enough effect; inconclusive = small, poorly fitted or top-dose-only effect; inactive = flat fitted curve, though single readings scatter.

Experiments:
ATS95 = experiment: qHTS profiling for inhibitors of Plasmodium falciparum proliferation (AID 504749); note: nearly all actives have a fitted effect of over 60% in size; conditions: P. falciparum in erythrocytes, SYBR Green DNA, 72 h; series mostly up to 28.7 µM
Summary of the method: (§1)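 Parasite proliferation within erythrocytes, 72 h exposure. Endpoint: SYBR Green I fluorescence after overnight lysis at room temperature. Controls: 0.29 uM artemisinin, DMSO.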

C2A = experiment: as above; conditions: P. falciparum in erythrocytes, SYBR Green DNA, 72 h; series mostly up to 28.7 µM
Summary of the method: as §1

CP215 = experiment: as above; conditions: P. falciparum in erythrocytes, SYBR Green DNA, 72 h; series mostly up to 28.7 µM
Summary of the method: as §1

CP250 = experiment: as above; conditions: P. falciparum in erythrocytes, SYBR Green DNA, 72 h; series mostly up to 28.7 µM
Summary of the method: as §1

CP252 = experiment: as above; conditions: P. falciparum in erythrocytes, SYBR Green DNA, 72 h; series mostly up to 28.7 µM
Summary of the method: as §1

CP256 = experiment: as above; conditions: P. falciparum in erythrocytes, SYBR Green DNA, 72 h; series mostly up to 28.7 µM
Summary of the method: as §1

CP262 = experiment: as above; conditions: P. falciparum in erythrocytes, SYBR Green DNA, 72 h; series mostly up to 28.7 µM
Summary of the method: as §1

CP265 = experiment: as above; conditions: P. falciparum in erythrocytes, SYBR Green DNA, 72 h; series mostly up to 28.7 µM
Summary of the method: as §1

CP266 = experiment: as above; conditions: P. falciparum in erythrocytes, SYBR Green DNA, 72 h; series mostly up to 28.7 µM
Summary of the method: as §1

CP297 = experiment: as above; conditions: P. falciparum in erythrocytes, SYBR Green DNA, 72 h; series mostly up to 28.7 µM
Summary of the method: as §1

CP315 = experiment: as above; conditions: P. falciparum in erythrocytes, SYBR Green DNA, 72 h; series mostly up to 28.7 µM
Summary of the method: as §1

CP325 = experiment: as above; conditions: P. falciparum in erythrocytes, SYBR Green DNA, 72 h; series mostly up to 28.7 µM
Summary of the method: as §1

CP329 = experiment: as above; conditions: P. falciparum in erythrocytes, SYBR Green DNA, 72 h; series mostly up to 28.7 µM
Summary of the method: as §1

JCK = experiment: as above; conditions: P. falciparum in erythrocytes, SYBR Green DNA, 72 h; series mostly up to 28.7 µM
Summary of the method: as §1

PC15 = experiment: as above; conditions: P. falciparum in erythrocytes, SYBR Green DNA, 72 h; series mostly up to 28.7 µM
Summary of the method: as §1

PC26 = experiment: as above; conditions: P. falciparum in erythrocytes, SYBR Green DNA, 72 h; series mostly up to 28.7 µM
Summary of the method: as §1

PC49 = experiment: as above; conditions: P. falciparum in erythrocytes, SYBR Green DNA, 72 h; series mostly up to 28.7 µM
Summary of the method: as §1

SC27B = experiment: as above; conditions: P. falciparum in erythrocytes, SYBR Green DNA, 72 h; series mostly up to 28.7 µM
Summary of the method: as §1

[1] = Stat Signaling Pathway (AID 446; active = well fitted curve in either direction with a large enough effect, not every such curve was filed as active;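 note: ME-180 cervical cancer cells given 40 pM IL-6 alongside compound; SIE-controlled beta-lactamase reporter measured as 460/530 nm FRET emission ratio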); conditions: ME-180 SIE beta-lactamase reporter, IL-6 stimulated, 5 h; series mostly up to 38 µM
Summary of the method: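 ME-180 SIE-bla cells; overnight plating; cpd + IL-6 40 pM, 5 h, 37 C; LiveBLAzer 2.5 h RT; 460/530 nm emission ratio. Normalized to 300 pM IL-6 and 125 nM JAK inhibitor controls.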

[2] = target: 3',5'-cyclic-AMP phosphodiesterase 4B (Homo sapiens) (UniProt Q07343); experiment: qHTS Assay for Inhibitors of PDE-IV (AID 607; active = well fitted activation curve with a large enough effect in the main read-out, with a control signal flat, not every such curve was filed as active); conditions: HEK293 ACTOne CNG channel cells, membrane potential fluorescence; series mostly up to 22.9 µM
3',5'-cyclic-AMP phosphodiesterase 4B (Homo sapiens), sequence (Q07343 whole entry, looked up): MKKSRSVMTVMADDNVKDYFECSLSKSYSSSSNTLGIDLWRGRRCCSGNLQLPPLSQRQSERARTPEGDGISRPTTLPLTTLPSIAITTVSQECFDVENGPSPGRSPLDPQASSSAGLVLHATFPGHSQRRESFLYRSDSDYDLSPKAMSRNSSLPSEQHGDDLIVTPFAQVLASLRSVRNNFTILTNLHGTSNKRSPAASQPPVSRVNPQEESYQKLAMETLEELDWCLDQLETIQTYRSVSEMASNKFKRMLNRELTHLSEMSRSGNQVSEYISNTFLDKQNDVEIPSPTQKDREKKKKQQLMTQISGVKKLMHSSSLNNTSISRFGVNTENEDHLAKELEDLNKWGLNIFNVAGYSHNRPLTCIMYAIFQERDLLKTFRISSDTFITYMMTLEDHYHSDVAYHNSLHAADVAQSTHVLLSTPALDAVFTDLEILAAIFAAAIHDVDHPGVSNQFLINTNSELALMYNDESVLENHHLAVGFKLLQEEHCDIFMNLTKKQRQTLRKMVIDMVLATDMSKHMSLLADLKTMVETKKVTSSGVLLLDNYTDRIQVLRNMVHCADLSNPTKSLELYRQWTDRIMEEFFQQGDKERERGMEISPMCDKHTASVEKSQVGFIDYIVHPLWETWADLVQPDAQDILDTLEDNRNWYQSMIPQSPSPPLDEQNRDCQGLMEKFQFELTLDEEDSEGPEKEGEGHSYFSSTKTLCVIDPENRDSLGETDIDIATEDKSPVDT
Summary of the method: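 ACTOne HEK293 cells carry a modified cAMP-gated CNG channel and express endogenous PDE4; plated 1000 cells/well, compounds up to 22.9 uM final. Membrane-potential dye fluorescence (ex 535/em 590) was read; parental cells received 10 uM forskolin + 100 uM RO 20-1724.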

Measured: Potency

C[N+](C)(C)CC(=O)[O-]
not listed: [1] | [2]
inactive: all other assays above

CN1CC[C@@]23CCCC[C@@H]2[C@@H]1Cc1ccc(O)cc13
inactive: [1] | [2]
